MITF act = activators of MITF-driven TRPM1 promoter reporter, primary screen, cell-based, SK-MEL-5, luciferase, single point. SK-MEL-5 TRPM1-promoter luciferase, 24 h; % of positive control, neutral wells = 0. AID 588334, 2011. activation, % at 12.5 µM. actives 0.75% (n = 300,000);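 active means mean activation of at least 80% with every replicate also reaching 80%; inconclusive means mean reaches 80% but some replicate falls short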;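 further: 0% = neutral control wells and 100% = parthenolide positive control wells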
Wnt bcat act = Wnt/beta-catenin pathway activators, primary screen, cell-based, plate reader, single point. actives 1.2% (n = 300,000). Wnt/beta-catenin reporter cell assay, activator. activation, % at 9.35 µM; in the data active means activation above about 30%, passing the limit was not always enough; inconclusive means no clear call, values can overlap the other calls;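 further: 0% = neutral control wells and 100% = positive control wells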
PvdQ acylase = P. aeruginosa PvdQ acylase inhibitors, primary screen, biochemical, fluorescence, plate reader and imaging, single point. PvdQ acylase [Pseudomonas aeruginosa LESB58]. purified PvdQ acylase. inhibition, % at 10 µM. actives 0.063% (n = 340,000); in the data active means inhibition above about 30%, passing the limit was not always enough; inconclusive means no clear call, values can overlap the other calls;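 further: 0% = vehicle neutral wells and 100% = reference inhibitor wells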
Glyco luc inh = increase of ERlucT glycosylation luciferase signal, primary screen, N-linked glycosylation inhibitor project, D54 ERlucT cells, luminescence, set 2 | reporter increase, % at 12.5 µM | D54 ERlucT glycosylation luciferase reporter, 24 h; percent of 100 nM tunicamycin response | actives 0.23% (n = 360,000);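 active means mean luciferase reporter signal, scaled so untreated is 0 and the glycosylation-blocking control 100, at or above a set limit in every replicate; inconclusive means mean reaches the limit but not every replicate does; inactive means mean below the limit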;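 further: luciferase carries N-glycosylation sites so blocking glycosylation raises the light; 0% = median of neutral control wells and 100% = median of 100 nM tunicamycin wells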
esBAF inh = Bmi1 luciferase reporter increase in mESCs, primary screen, esBAF inhibitor project, mouse ES cells, Bmi1 luciferase knock-in, single point; actives 2% (n = 350,000); reporter increase, % at 12.5 µM; 24 h; 100% = twice the neutral-well signal; in the data active means activation above about 40%; inconclusive means no clear call, values can overlap the other calls;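 further: 0% = median of the plate's neutral control wells and 100% = double that signal; a rise in the Bmi1 reporter signal indicates esBAF inhibition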
Vif inh = HIV Vif self-association inhibitors, primary screen, imaging, HEK293T, single point; inhibition, % at 7.49 µM; actives 0.35% (n = 340,000); HEK293T cells, Vif self-association by quenched fluorescence, 24 h; in the data active means inhibition above about 50%, passing the limit was not always enough; inconclusive means no clear call, values can overlap the other calls; inactive means below about 31%
* = called active by the depositor; ? = inconclusive; / = no result given. The list is not random: actives were taken first. Their share in the collection is about 2.9%.

SMILES | MITF act | Wnt bcat act | PvdQ acylase | Glyco luc inh | esBAF inh | Vif inh
CCCNC(=O)N(C)C[C@H]1Oc2cc(-c3cncnc3)ccc2S(=O)(=O)N([C@H](C)CO)C[C@H]1C | / | / | / | / | 2 | /
Cc1cccc(C(=O)O/N=C(\N)c2ccc(Br)cc2)c1 | 21 | / | -13 | 0 | / | 0
O=C(COC(=O)c1ccc(O)cc1)Nc1ccc2c(c1)OCCO2 | 51 | 2 | 5 | 1 | ? | -3
O=C(c1cc(COc2ccc(F)cc2Cl)on1)N1CCCCCC1 | 144* | 27 | -7 | 0 | 95* | -12
Cc1ccc(C(=O)/C=C/Nc2cccc([N+](=O)[O-])c2)o1 | 85* | / | ? | -8 | / | 5
Cc1ccc(OCc2cc(C(=O)NC(C)Cc3cnccn3)no2)cc1C (stereo not given) | 1 | -3 | -17 | 5 | / | -1
CSc1cccc(NC(=O)c2cccc3cccnc23)c1 | 44 | 12 | -14 | 3 | 48* | 2
Cc1ccc(NC(=O)c2cc(=O)[nH]c3ccccc23)cc1 | -8 | -2 | 16 | 0 | 5 | -1
CCC(=O)N(C)C[C@@H]1Oc2ncc(-c3ccccc3C)cc2C(=O)N([C@H](C)CO)C[C@H]1C | / | / | / | / | -4 | /
Cc1cccc(NC(=O)/C=C/c2ccc([N+](=O)[O-])s2)c1 | -95 | / | -5 | -17 | / | /
O=C(Nc1cccc(Cl)c1)c1ccc(OC(=S)N2CCOCC2)cc1 | 49 | 6 | -10 | -8 | / | -27
C[C@H]1CN([C@@H](C)CO)S(=O)(=O)c2ccc(-c3cncnc3)cc2O[C@@H]1CN(C)Cc1ccncc1 | / | / | / | / | -5 | /
Cc1ccccc1NC(=O)OCc1ccccc1 | / | 7 | -1 | -1 | 53* | 0
C/C(=N\NC(=O)c1ccccc1)c1ccccc1Br | 42 | ? | -10 | 4 | / | -5
O=C(Nc1ccc(C(F)(F)F)cc1)c1ccc2nc[nH]c2c1 | -6 | -3 | -13 | 1 | 30 | -10
C[C@H]1CCCCO[C@@H](CN(C)CC2CCCCC2)[C@@H](C)CN([C@@H](C)CO)C(=O)c2cc(NC(=O)NC3CCCCC3)ccc2O1 | / | / | / | / | 0 | /
Cn1nnc(NC(=O)c2ccc(C(C)(C)C)cc2)n1 | / | / | -14 | -5 | 46* | -4
C[C@@H]1CN([C@H](C)CO)S(=O)(=O)c2ccc(-c3ccncc3)cc2O[C@@H]1CN(C)C(=O)CC1CC1 | / | / | / | / | 0 | /
Cc1cccc2cc(COC(=O)c3ccco3)c(=O)[nH]c12 | -5 | -2 | -17 | -1 | -5 | 64*
CCCC(=O)Nc1cc(-c2nc3ncccc3o2)ccc1C | -10 | -1 | -10 | 2 | -2 | 8
NC(=O)c1ccsc1NC(=O)COc1ccccc1 | 70 | -3 | -16 | -1 | 65* | -3
COc1ccc(C2CC(c3ccc(Br)cc3)=NN2C(=S)Nc2ccccc2)cc1 (stereo not given) | 36 | 6 | -7 | -5 | 45* | /
COc1ccccc1NC(=O)N1C[C@H]2[C@@H](c3ccccc31)[C@@H](CO)N2C(=O)C1CC1 | / | / | / | / | 0 | /
COc1cccc(-c2cc(NC=O)c3ncc(-c4cc(OC)c(OC)c(OC)c4)n3c2)c1 | / | -2 | / | 18 | -10 | 77*
CCCNC(=O)C[C@H]1CC[C@H]2[C@@H](COC[C@H](O)CN2C(=O)Nc2cccc(Cl)c2)O1 | / | / | / | / | 7 | /
SMILES | MITF act | Wnt bcat act | PvdQ acylase | Glyco luc inh | esBAF inh | Vif inh
O=C(NCCc1ccccc1)c1cnc2ccccc2n1 | 85* | 45* | 2 | -9 | -3 | -7
Cc1nc(-c2ccc(NC(=O)C3CC3)cc2)cs1 | ? | 14 | -14 | -1 | 49* | -3
c1ccc(OCc2nc3ccccc3[nH]2)cc1 | / | 62* | -11 | -2 | 51* | -1
Cc1ccc(S(=O)(=O)Nc2ccc3c(c2)CC(=O)N([C@H](C)CO)C[C@@H](C)[C@@H](CN(C)Cc2ccc(C(=O)Nc4ccccc4N)cc2)O3)cc1 | / | / | / | / | 5 | /
O=C1N=C(N2CCCCC2)SC1=C1CCCCC1 | 47 | / | -10 | -2 | 75* | 0
CCc1sc(NC(=O)c2cc3ccccc3oc2=O)nc1-c1cccs1 | 21 | 0 | 4 | -2 | 5 | 55*
Nc1ccc2c(c1)C(=O)c1ccccc1C2=O | 104* | 40* | -2 | 6 | 69* | /
COc1ccc(C(=O)Nc2cc(OC)nc(OC)n2)cc1 | 92* | / | 5 | -3 | 24 | 2
Cc1ccc(/C=C/C(=O)Nc2ccc([N+](=O)[O-])cc2)o1 | 56 | 10 | -5 | 2 | 64* | -5
COC(=O)C1CCN(C2CC(=O)N(c3cc(C)cc(C)c3)C2=O)CC1 (stereo not given) | 2 | -4 | 36* | 0 | / | 4
Cc1ccccc1SCC(=O)OCC(=O)Nc1sccc1C(N)=O | 5 | 0 | -6 | -1 | / | -4
Cc1cccc(-c2nc3ccccc3c(=O)n2N)c1 | -2 | 0 | 1 | -1 | -1 | -4
O=C(CCC(=O)OCC(=O)c1cccc([N+](=O)[O-])c1)Nc1cccc(Cl)c1Cl | -7 | 40* | -14 | 1 | / | 3
O=C(c1ccc(Br)cc1)c1cc([N+](=O)[O-])ccc1N1CCCCC1 | / | / | -3 | 4 | -16 | 63*
Cc1cc(C(=O)Nc2cccc3c2O[C@H](CN(C)Cc2ccc(Oc4ccccc4)cc2)[C@@H](C)CN([C@@H](C)CO)C3=O)n(C)n1 | / | / | / | / | -4 | /
CS(=O)(=O)Nc1ccc(-c2cn3cccnc3n2)cc1 | 7 | 0 | -3 | -2 | 4 | 6
CN1C(=O)/C(=C2\SC(N)=NC2=O)c2ccccc21 | 9 | / | 7 | 10 | / | -1
COCC(=O)Nc1ccc2c(c1)[C@H]1C[C@H](CC(=O)O)O[C@H](CO)[C@H]1O2 | / | / | / | / | 2 | /
Cc1ccc2nc(-c3ccc(NC(=O)CSc4nc(N)cc(=O)[nH]4)cc3)sc2c1 | 66 | 56* | -10 | -5 | ? | 7
CO[C@H](CN(C)C(=O)c1cnccn1)[C@@H](C)CN([C@H](C)CO)S(=O)(=O)c1ccc(Cl)cc1 | / | / | / | / | -1 | /
O=C(C[C@@H]1CC[C@H]2[C@@H](COC[C@@H](O)CN2S(=O)(=O)c2ccc(Oc3ccccc3)cc2)O1)Nc1ccccc1 | / | / | / | / | -4 | /
CCOc1nc(C)ccc1-c1noc(-c2ccccn2)n1 | 42 | / | -20 | -1 | 11 | -5
Cc1ccc(C2=NN3C(C(=O)c4ccccc4)Oc4ccccc4C3C2)cc1 (stereo not given) | / | 43* | 5 | -3 | 68* | -4
O=[N+]([O-])c1cccc(COc2ccc(CN3CCOCC3)cc2)c1 | 111* | 9 | -6 | -12 | -17 | -1
O=C(Nc1ccccc1)[C@@H]1[C@@H](CO)[C@@H]2Cn3c(cccc3=O)[C@@H]2N1C(=O)C1CCC1 | / | / | / | / | 5 | /
